From PubChem BioAssay AID720517 (National Center for Advancing Translational Sciences (NCATS), 2013)
Results filed as inconclusive are left out. Activity calls are given as the source filed them. Calls come from the whole dose curve; as a rule, active = well fitted activation curve with a large enough effect; inconclusive = small, poorly fitted or top-dose-only effect; inactive = flat fitted curve, though single readings scatter.

Experiment: qHTS for Inhibitors of Cell Surface uPA Generation: FP59 Counterscreen for Cherry-picked Compounds; note: 0% is about no effect
Conditions: FP59 anthrax toxin cytotoxicity counterscreen, cells; series mostly up to 115 µM; activity (protection from FP59): at the top concentration
For `CCn1c(SC(C)C(=O)NC2CCCC2)nc2cc(S(N)(=O)=O)ccc21` (stereo unspecified), the “activity (protection from FP59)” value was -1.27% (inactive). With `O=C1C[C@@H]2CCN3C(=O)CCC[C@@H]([C@H]23)[C@H]1Cc1ccccc1` the “activity (protection from FP59)” value was -1.4% (inactive). For `CC(=O)COc1ccc2c(-c3cccc([N+](=O)[O-])c3)cc(=O)oc2c1`, the “activity (protection from FP59)” value was -0.595% (inactive). With `NC(=O)CC[C@H](NC(=O)c1ccc(F)cc1)C(=O)OCC(=O)Nc1c(F)c(F)c(F)c(F)c1F` the “activity (protection from FP59)” value was -1.38% (inactive). In the case of `COc1ccc(N2CCN(C3CCN(S(=O)(=O)c4ccc(F)cc4)CC3)CC2)cc1`, the “activity (protection from FP59)” value is reported as -1.36% (inactive). For `O=C(Nc1ccc(Cl)cc1)Nc1nnc(-c2ccncc2)s1`, the “activity (protection from FP59)” value was -1.66% (inactive). For `COc1ccc(C(=O)NCCOC(C)C)cc1OC1CCN(C(C)=O)CC1`, the “activity (protection from FP59)” value was -1.24% (inactive). With `CC1(C)S[C@@H]2[C@H](NC(=O)C(C(=O)O)c3ccccc3)C(=O)N2[C@H]1C(=O)O` (stereo partly specified) the “activity (protection from FP59)” value was -1.39% (inactive). For `O=C(N/C(=C\c1cccc([N+](=O)[O-])c1)C(=O)N1CCOCC1)c1ccc([N+](=O)[O-])cc1`, the “activity (protection from FP59)” value was -0.98% (inactive). For `CCN(c1ccc(OC)cc1)S(=O)(=O)c1ccc2c(c1)NC(=O)CS2`, the “activity (protection from FP59)” value was -0.559% (inactive). In the case of `O=c1[nH]c(SCc2cccc(Cl)c2)nc2ccccc12`, the “activity (protection from FP59)” value is reported as -1.21% (inactive). In the case of `CCCCn1c(-c2cccnc2)nc2cc3[nH]c(=O)c(C(C)C)nc3cc21`, the “activity (protection from FP59)” value is reported as -1.21% (inactive). With `O=C(CCN1CCN(c2ccccc2F)CC1)Nc1ccc(F)cc1` the “activity (protection from FP59)” value was -1.42% (inactive). In the case of `CC1(NC(=O)CSc2nnc(-c3c[nH]c4ccccc34)n2C2CC2)CCS(=O)(=O)C1` (stereo unspecified), the “activity (protection from FP59)” value is reported as 0.18% (inactive). With `O=C(COc1ccccc1F)NCC(c1ccc(F)cc1)N1CCOCC1` (stereo unspecified) the “activity (protection from FP59)” value was -1.3% (inactive). In the case of `COc1ccccc1N=Nc1c(C)[nH]n(-c2ccccc2)c1=O`, the “activity (protection from FP59)” value is reported as -1.4% (inactive).
